Results taken from PubChem BioAssay AID624352 (Sanford-Burnham Center for Chemical Genomics, 2012).
Hit rate of the full screen: of about 360,000 compounds, about 2,600 (0.72%) were called active.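 How the source made its calls: active means inhibition of the luminescence signal of 40% or more relative to plate controls, in a single-dose primary screen at 18.75 µM; inactive means the rest.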 The entries come from a sample that favours actives as a whole.

assay: HIF-2a reporter inhibitors, primary screen, luminescence, 786-0 RCC cells (AID 624352); conditions: 786-0 RCC cells HIF-2a reporter, luciferase luminescence, overnight; at 18.8 µM; stronger effect = higher value

SMILES	inhibition
COc1ccc2nc(-c3ccccn3)ccc2c1	-77.1% (inactive)
C=CCOc1ccccc1CNn1c(C)n[nH]c1=S	21.3% (inactive)
CN(C)CCn1c2c(c(SCC(=O)Nc3ccccc3C(F)(F)F)nc1=O)CCCC2	11.7% (inactive)
CCCCCCCCCCOC(=O)C[N+](C)(C)CC1CCCCC1O (stereo not given)	7.58% (inactive)
CCC/C(O)=C1\C(=O)CC(C)(C)CC1=Nc1ccccc1OC	10% (inactive)
O=S1(=O)CCC(NC(=S)SCc2ccccc2Br)C1 (stereo not given)	37.1% (inactive)
CN(C(=O)CN1C(=O)/C(=C/c2ccc(Cl)cc2)SC1=S)C1CCS(=O)(=O)C1 (stereo not given)	-14% (inactive)
CCOc1cccc(NC(=O)Cn2nc(-c3ccc4c(c3)OCCO4)ccc2=O)c1	3.02% (inactive)
C=CCOc1ccc(C(=O)Nc2ccccc2C(=O)N2CCCC2)cc1	-0.109% (inactive)
CN(C)CCNC(=O)c1ccc(Cl)c2cc3ccccc3nc12	43.6% (active)
Cn1c(=O)n(C)c2cc(CNc3ccc(N4CCOCC4)c(C(=O)O)c3)ccc21	15.1% (inactive)
CC(OC(=O)/C=C/c1ccccc1)C(=O)NC1CCCCC1C (stereo not given)	8.8% (inactive)
CC(C)c1ccc2c(c1)c(SC(C)(C)C)c(CC(C)(C)C(=O)O)n2Cc1ccc(Cl)cc1	-26.8% (inactive)
Cc1c(CCC(=O)O)c(=O)oc2cc3occ(-c4ccccc4)c3cc12	63.2% (active)
O=C(/C=C/Sc1ncn[nH]1)c1ccc(Cl)cc1	88.1% (active)
Cc1cc(C)c(SCCc2ccncc2)c(C)c1	10% (inactive)
CCCN(CC(=O)Nc1ccccc1OC)C(=O)CCC(=O)c1ccc(F)cc1	-7.63% (inactive)
CCN1CCN(CCNC(=O)c2ccc3c(c2)NC(=O)/C(=C\c2cccc(Cl)c2)S3)CC1	90.6% (active)
Cc1cccc(C(=O)Nc2ccc(C(=O)/C=C/c3cccs3)cc2)c1	-134% (inactive)
CCCCNC(=O)OCCSCCS(=O)(=O)c1ccc(Cl)cc1	10.7% (inactive)
COc1ccccc1/C=C/C(=O)NC1CC2CCC1C2 (stereo not given)	-129% (inactive)
CCc1ccccc1NC(=O)/C(=C/c1ccccc1)c1ccccc1	2.55% (inactive)
O=C(O)CCn1c(O)c(C=C2N=c3ccccc3=N2)sc1=S	48.3% (active)

SMILES	inhibition
CC1CCCCC1NC(=O)/C(C#N)=C/C=C/c1ccccc1[N+](=O)[O-] (stereo not given)	79.7% (active)
C/C(N)=C(/C#N)C(=O)COC(=O)C1CCN(C(=O)c2ccc(Cl)cc2)CC1	8.64% (inactive)
CN(C)S(=O)(=O)c1ccc(Oc2ccc(S(=O)(=O)N(C)C)cc2)cc1	0.813% (inactive)
COc1ccc2c(c1OC)C(=O)OC2Nc1nc(-c2ccccc2)cs1 (stereo not given)	57.8% (active)
Cc1ccc(CS(=O)(=O)CCC(=O)NC2CC2)cc1	11.4% (inactive)
O=C(CNCc1ccc(Cl)cc1)Nc1cccc(C(=O)O)c1	2.72% (inactive)
CN(c1ccc(OCC(=O)NC2=NCCS2)cc1)S(=O)(=O)c1ccc(F)cc1	1.28% (inactive)
COc1cccc2c(O)cc(=O)n(C)c12	19.6% (inactive)
N#Cc1cccc(NC(=O)COC(=O)c2ccccc2C(=O)c2ccc(Cl)c([N+](=O)[O-])c2)c1	94.8% (active)
Cc1ccc(-c2noc(-c3ccccc3C(=O)NCC3CCCO3)n2)cc1 (stereo not given)	-126% (inactive)
O=c1c(-c2ccccc2Cl)c[nH]n1-c1ccccc1	-21.8% (inactive)
Cc1ccc2nc(-c3ccccc3)c(CC3CCCCC3)n2c1	-173% (inactive)
COc1cc2c(C(=O)O)c(C)n(C)c2c2ccccc12	-195% (inactive)
O=S(=O)(N/N=C\c1cccn1-c1ccccc1)c1ccc2ccccc2c1	9.64% (inactive)
COCCNC(=O)Nc1ccc2nc(-c3ccco3)c(-c3ccco3)nc2c1	42.3% (active)
CC(OC(=O)c1ccccc1NCCO)C(=O)Nc1ccnn1C(C)C (stereo not given)	10% (inactive)
CCc1cc(=O)oc2c(C)c(OCC(=O)N3CC[C@@]4(O)CCCC[C@H]4C3)ccc12	-4.19% (inactive)
COc1ccc(NC(=O)CCCN2C(=O)C(c3ccccc3)Oc3cccnc32)cc1 (stereo not given)	0.775% (inactive)
Cc1c(Cl)cccc1NC(=O)CCC(=O)N/N=C/c1ccco1	6.46% (inactive)
CCc1c(N=O)c(-c2ccccc2)n(O)[n+]1[O-]	-2.82% (inactive)
CCOc1cc(/C=N/NC(=O)OC)ccc1OCCSc1ccc(Cl)cc1	-1.68% (inactive)
C/C(Cc1ccccc1)=N\NC(=O)CNC(=O)c1cccc(Br)c1	14% (inactive)
